Assay results as given in publication PMC9574860, “Chemical Toolkit for PARK7: Potent, Selective, and High-Throughput” (Journal of Medicinal Chemistry, 2022).
In all, about 7,900 compounds went through this assay and about 400 (5.1%) showed an effect of 50% or more. This excerpt belongs to a sample that is enriched for strong results.

Target: Parkinson's disease protein 7 (PARK7/DJ1) (human, UniProt Q99497)
Test: primary screen, percent inhibition; read as competition with a fluorescent probe by fluorescence polarization; higher = more effect of the substance
Conditions: 100 µM
Summary of the method: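 Fluorescence-polarization probe displacement (JYQ-107, 20 nM final, 2 h) after 2 h preincubation of PARK7 (0.2 μM final) with each fragment at 100 μM final. Read-out ex/em 480/520 nm; remaining activity derived from FP signal loss relative to reference controls.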

Sequence of Parkinson's disease protein 7 (PARK7/DJ1) (Q99497 whole entry, looked up): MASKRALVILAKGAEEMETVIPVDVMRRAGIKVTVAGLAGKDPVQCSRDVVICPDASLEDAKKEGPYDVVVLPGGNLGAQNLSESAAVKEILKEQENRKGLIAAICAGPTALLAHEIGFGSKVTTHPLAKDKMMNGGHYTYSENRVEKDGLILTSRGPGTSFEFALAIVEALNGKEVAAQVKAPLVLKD

Structure (SMILES)	Inhibition % [%]
COC(=O)c1cccc(NC(=O)CCl)c1	25.2
O=C(CCl)Nc1ccc2ccccc2c1	55.8
O=C(CCl)c1ccccn1	102
O=C(NCCCS(=O)(=O)F)c1cccs1	98.9
CCC1(c2ccccc2)NC(=O)N(NC(=O)CCl)C1=O (stereo not drawn)	6.48
CCn1cc(S(=O)(=O)Oc2cccc(F)c2)nc1C	3.67
O=C(CCl)N1CCN(c2ccc([N+](=O)[O-])cc2)CC1	7.53
C=CC(=O)N1CCC(NC(C)=O)(c2nc(C)cs2)C1 (stereo not drawn)	5.8
CN(C)CCc1ccc(B(O)O)cc1.Cl	2.57
COc1ccc(-c2nc(C#N)c(N3CCCC3)o2)cc1	5.17
Cn1ccc(NS(=O)(=O)C=Cc2ccc(Cl)cc2)n1	11.2
CC1(C)OB(c2c(Cl)cccc2Cl)OC1(C)C	1.49
O=C(CCCl)Nc1cccc(S(=O)(=O)N2CCCC2)c1	4.27
CCOC(=O)c1ccccc1NC(=O)CCl	7.46
Cc1ccoc1C(=O)Nc1cccc(S(=O)(=O)F)c1	7.02
COc1ccc(OC)c(C(=O)CCl)c1	11.8
Cc1nc(C2CC2)nc(S)c1C#N	2.7
O=c1c2sccc2nc(S)n1CCCN1CCOCC1	1.46
Cc1cc(=O)oc2cc(OCC3CO3)ccc12 (stereo not drawn)	7.44
O=S(=O)(F)c1ccc(F)cc1	2.62
OB(O)c1ccccc1OCC1CCOC1 (stereo not drawn)	5.05
CC(CC(O)c1ccccc1)NC(=O)c1cccnc1S (stereo not drawn)	5.61
Cc1cc(NS(=O)(=O)C2=CCCCC2)c[nH]c1=O	48.5
O=C(N[C@H]1CC[C@@H](CS(=O)(=O)F)C1)c1cccs1 (racemic)	96.8
C=CC(=O)Nc1ccc2nc(C(F)(F)F)oc2c1	20.1
CNC(=O)n1ccnc1	75.1

Structure (SMILES)	Inhibition % [%]
CN(Cc1ccco1)C(=O)CCl	53
COc1cccc(NC(=O)CCCl)c1	11.2
O=C(CCl)c1cscn1	101
N#CC(=Cc1ccc(-c2ccc(Cl)cc2Cl)o1)C(N)=O	3.17
C=CC(=O)NCc1coc2ccccc12	7.72
O=C(O)c1csc(C(=O)CCl)c1	102
C=CC(=O)N1CCOCC1CC (stereo not drawn)	7.47
Cc1cc(C(=O)CCl)c(C)n1-c1ncn[nH]1	60
O=C(O)CC1OB(O)c2ccccc21 (stereo not drawn)	0.686
COc1cccc(NC(=O)CCl)c1	19.1
C=C(C(=O)O)c1ccccc1F	3.02
C=CC(=O)Nc1ccccc1N1CCNC(=O)C1	10.7
O=S(=O)(F)c1ccc2cn[nH]c2c1	72.5
NC(=O)Cc1cc(=O)[nH]c(S)n1	52.6
CS(=O)(=O)NCCc1ccc(C(=O)CCl)s1	97.6
O=C(Nc1ccc2c(c1)COC2)c1cccnc1S	2.52
C=CC(=O)N1CCOCC1c1cccc(F)c1 (stereo not drawn)	2.96
C=CC(=O)N1CCN(c2ncnc3sc(C)cc23)CC1	0.554
O=c1[nH]c(-c2ccccc2)no1	34.7
C=CC(=O)N1CC(C)OC(C(F)(F)F)C1 (stereo not drawn)	14.7
O=C(CCl)NCc1ccc(OC(F)(F)F)cc1	5.21
Cc1cc(C)nc(C#N)c1	9.14
C=CC(=O)N1CCOc2c(F)ccc(F)c21	9
O=C(CCl)NCC1Cc2ccccc2O1 (stereo not drawn)	26.5
Cc1cc(C(=O)Cn2cnc(C#N)n2)c(C)n1C(C)C	11.7
O=C(CCl)Nc1cccc(Br)c1	29.1

Structure (SMILES)	Inhibition % [%]
C=CC(=O)N1Cc2ccccc2OC(C)(C)C1	13.6
C=CC(=O)Nc1cnn(COC)c1	17.1
Cn1cc(C=CC(=O)N2CCc3ccccc32)cn1	3.76
CC(c1ccccc1)C1CO1 (stereo not drawn)	-0.54
CCC(NC(=O)CCl)c1ccc(Cl)cc1 (stereo not drawn)	14.1
CC1=C(C)CN(c2nccnc2C#N)CC1	26
COc1ccc2[nH]c(CCCCl)nc2n1.Cl	23.2
O=C(CCl)N1c2ccccc2Sc2ccccc21	1.08
CCN(Cc1ccc2c(c1)OCCO2)C(=O)CCl	17.9
C=CC(=O)NCc1cc2n(n1)CCC2	10.7
CCC(=O)Nc1ccc(C(=O)CCl)cc1	4.09
Nc1ccc(S(=O)(=O)F)cc1	5.99
Cn1nccc1C12CCOCC1O2 (stereo not drawn)	9.22
Cc1cc(C(=O)Nc2cccc(S(=O)(=O)F)c2)c(C(F)(F)F)o1	96.8
CN(C)C(=O)c1csc(C(=O)CCl)c1	67.8
Cc1ccc(S)nc1	7.53
CC(=O)N(C)Cc1ccc(C(=O)CCl)cc1	79.8
C=CC(=O)NCC1(C)CC(F)(F)C1	5.99
O=C(CCl)Nc1cc(C(F)(F)F)ccc1-n1cncn1	32.5
COc1ccc(C(=O)NNC(=O)CCl)cc1	-3.11
N#Cc1nccn1Cc1cc(F)cc(F)c1	5.08
Cn1cc(C(=O)CCl)cn1	77.2
O=C1CCN1c1ccc(O)cc1	5.37
COc1ccccc1C(C)N(C)C(=O)CCl (stereo not drawn)	31.5
O=C1CCCN1CCCl	5.09
Cc1ccc(-c2nnc(SC3CC(C)OC3=O)o2)cc1 (stereo not drawn)	7.51

Structure (SMILES)	Inhibition % [%]
C=CC(=O)NCC1OCCc2ccccc21 (stereo not drawn)	7.98
C=CC(=O)NCC1CC2(CCOCC2)CO1 (stereo not drawn)	5.16
Cn1c(=O)ccn(CC(=O)Nc2cccc(S(=O)(=O)F)c2)c1=O	99.6
CCC(C)c1ccccc1NC(=O)CCl (stereo not drawn)	16.8
Cc1cc(CNC(=O)CCl)ccc1F	18
N#CCCN(C(=O)CCl)c1ccccc1F	33.7
C=CC(=O)NCCc1nnc2n1CCCCC2	8.54
COC(=O)c1ccc(C)c(NC(=O)CCl)c1	3.25
C=CC(=O)N1CCC(Cc2ccncc2)C1 (stereo not drawn)	6.08
COc1cc(C)c(C)cc1S(=O)(=O)n1cnc(C)c1	6.69
Cc1cc(B2OC(C)(C)C(C)(C)O2)ccc1N	8.63
CC(c1ccsc1)N1CCN(c2ccc(C#N)nc2)CC1 (stereo not drawn)	7.22
Cc1cc(C(=O)CCl)c(C)n1Cc1ccco1	54.9
C=CC(=O)NC1CC(C(C)(C)C)C1 (stereo not drawn)	14
C=CC(=O)Nc1cn(C)nc1C1CC1	10
O=C(Nc1ccc(Cl)cc1)N1CCCCC1C1OCCO1 (stereo not drawn)	5.3
c1csc(COCC2CO2)c1 (stereo not drawn)	0.211
C=CC(=O)NC(C)c1cnn(C)c1 (stereo not drawn)	5.67
O=C(CCl)Nc1ccc(C(=O)O)cc1	25.9
O=C(O)CCc1ccc(S(=O)(=O)F)cc1	82.3
CC1(C)OB(c2cnc3ccnn3c2)OC1(C)C	5.87
ClCC1COCCO1 (stereo not drawn)	-2.68
O=S(=O)(F)c1ccc2cnccc2c1	86.1
Cc1cc(C(=O)CCl)c(C)n1CC(N)=O	4.29
C=CC(=O)NCCc1cnn(C)c1	3.91
O=C(CCl)NCc1cccs1	3.94

Structure (SMILES)	Inhibition % [%]
O=C(Cc1ccc(S(=O)(=O)F)cc1)NC1CCCC1	2.81
O=S(=O)(F)c1ccc(S(=O)(=O)Nc2cccc(F)n2)cc1	54.7
CCN(CC)C(=O)Oc1ccc(N2CCCC2)cc1	-3.98
O=c1[nH]c(-c2cccs2)no1	3.67
C=CC(=O)NCc1ccc2c(c1)OCO2	11.2
O=C(CCl)N1CCc2cc([N+](=O)[O-])ccc21	5.06
CC(C)C(=O)Nc1ccc(C(=O)CCl)cc1	2.39
Cc1ccc(C=C(C#N)S(C)(=O)=O)s1	6.48
O=C(Nc1ccccc1)C1CCN(C(=O)CCl)CC1	12.6
Cn1cc(S(=O)(=O)F)c(N)n1	7.95
C=CC(=O)NCc1cccnc1N1CCOCC1	4.99
C=CC(=O)NCC1CCC2(CCC2)CO1 (stereo not drawn)	5.32
O=C(CCl)Nc1ccc2c(c1)C(=O)c1ccccc1C2=O	2.08
N#Cc1cc(N2CCCC2)c2ccccc2n1	3.59
Cn1nccc1NS(=O)(=O)c1cccc(S(=O)(=O)F)c1	89.5
CN(C)c1ccc(Cl)cc1NC(=O)CCl	1.39
CC1CC(Sc2ccccc2F)C(=O)O1 (stereo not drawn)	-0.183
COc1ccc(F)cc1S(=O)(=O)n1ccnc1C	3.76
CS(=O)(=O)Nc1ccc(C(=O)CCl)cc1	75.1
C=CC(=O)N1CCN(CC(C)C)C(=O)C1C (stereo not drawn)	0.151
Cc1cc(C=C(C#N)C(=O)N2CCC2)c(C)n1CC(C)C	-2.1
Cc1csc(CC(=O)NNC(=O)CCl)n1.Cl	0.415
